Source: PubChem (The Scripps Research Institute Molecular Screening Center)
Shown is part of a subset that was picked to be rich in hits.
TTR transcr act: activators of transthyretin transcription. AID 1117267. activation, % at 16.7 µM. SH-SY5Y TTR promoter Gaussia luciferase, luminescence; 100% = recombinant luciferase protein wells. hit rate 1.3% among 92,000;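 active = activation above the mean of all tested compounds plus 3 SD, cut at about 9.5% in these data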;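 note: cells exposed to compounds for one day before reading; 0% = median of all test compound wells on the plate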
* marks the source's active call; other numbers are inactive results.

SMILES	TTR transcr act
CC(=O)c1ccc(NC(=O)Cn2nc(C)cc2C)cc1	10*
COc1ccc(C2CC(=O)C3=C(C2)NC(C)=C(C#N)C3c2ccc(N(C)C)cc2)cc1 (stereo not drawn)	-2
CCOc1ccccc1NC(=O)CCCCCN1C(=O)[C@@H]2Cc3ccccc3CN2C1=O	0
Cn1c(=O)cc(SCC(=O)NCc2ccco2)c2ccccc21	11*
CCN(CC)S(=O)(=O)c1ccc(NS(=O)(=O)c2cccc(C)c2)cc1	10*
COc1cccc(NC(=O)CN(C)C(=O)c2cc(S(=O)(=O)Nc3ccccc3OC)ccc2C)c1	4
COC(=O)C1CN(Cc2ccccc2)CCS(=O)(=O)N1Cc1ccccc1F (stereo not drawn)	-1
O=C(c1ccc(NC(=O)C2(c3ccccc3)CCOCC2)cc1)N1CCOCC1	24*
Cc1cc(=O)oc2cc(OCC#N)ccc12	2
Cc1ccc(C(C(=O)NC2CCCC2)N(Cc2cccnc2)C(=O)c2snc(C(N)=O)c2N)o1 (stereo not drawn)	0
Cn1c(SCC(=O)N2CCCCCC2)nnc1-c1ccco1	2
O=C(N1CCC(n2nc(-c3ccccc3)oc2=O)CC1)C1(c2ccccc2)CCCC1	0
C=CCN1C[C@@H](COCc2ccccc2)OCCS1(=O)=O	4
COc1ccc(C2/C=C\CN(S(=O)(=O)c3ccc(C)cc3)CC(=O)N2Cc2ccc(F)cc2)cc1 (stereo not drawn)	16*
COc1ccc2c(c1)[C@@]1(NCCc3c1[nH]c1ccc(OC)cc31)C(=O)N2	1
CCN(CC)C(=O)C1=C(C)N(Cc2ccc(OC)cc2)C(=O)C(CC(=O)NCc2cccc3ccccc23)C1 (stereo not drawn)	2
CC(=O)Nc1nc(COc2ccccc2)cs1	-1
CCOC(=O)CCCNC(=O)O[C@@H]1CC[C@@]23CCCN2C(=O)CCC[C@H]3C1	4
CN(C)C(=O)C[C@H]1CC[C@H]2[C@H](COc3ccc(NC(=O)C4CC4)cc3C(=O)N2C)O1	-1
COC(=O)[C@]12C[C@H](CC(=O)NCc3cccc(C(F)(F)F)c3)C(=O)N(Cc3ccco3)C1=C[C@H](C(C)C)O[C@@H]2C1CC1	0
COc1ccccc1NC(=O)CCC(=O)Nc1ccccc1OC	9.9*
O=S1(=O)CCSC[C@@H](CN2CCOCC2)N1	0
Cc1c(C(=O)N2CCc3ccccc3C2)oc2ccc(S(=O)(=O)N3CCCCCC3)cc12	1
Cc1ccc(OCCn2c(CCNC(=O)C3CCCCCC3)nc3ccccc32)cc1	4
COc1cccc(N(C)C(=O)[C@@H](C2CC2)[C@@H](O)c2ccc(C(C)=O)cc2)c1	5
SMILES	TTR transcr act
CC(=O)c1cccc(NC(=O)c2ccc3c(c2)OCO3)c1	-2
COc1ccc(CCn2c(=S)[nH]c3cc(C(=O)N4CCOCC4)ccc3c2=O)cc1OC	-1
O=[N+]([O-])c1ccc2nc(COCc3nc4ccccc4[nH]3)[nH]c2c1	8
Cc1cccc(N(C(=O)Cn2nnc3ccccc32)C(C(=O)NCc2ccco2)c2ccncc2)c1C (stereo not drawn)	1
S=C(Nc1ccccc1Cl)OCCN1CCCC12CCC(c1ccccc1)CC2 (stereo not drawn)	2
CN1C2=NC(c3ccccc3)CC(=O)N2/C(=C\c2ccccc2)C1c1ccccc1C(F)(F)F (stereo not drawn)	1
O=C(Cc1ccccc1)NC1CCCc2c1cnn2-c1ccc(F)cc1F (stereo not drawn)	-2
Cc1c(C(=O)N2CCOCC2)oc2ccc(S(=O)(=O)N3CCCC3)cc12	1
C[C@]12C(=O)N(c3ccccc3)C(=O)N1[C@H]1c3ccccc3OC[C@@H]1[C@H]2c1ccccc1	11*
CCOC(=O)C(C)NC(=O)C(NC(=O)C1CCC(CC)CC1)C(C)C (stereo not drawn)	10*
Cc1ccc(-c2c3c(nc4sc(C(N)=O)c(N)c24)CCCC3)o1	-1
CN(C)S(=O)(=O)c1cccc(NC(=O)COC(=O)CCOc2ccccc2)c1	0
O=C(OCC#CCSc1nnc(-c2cccc3ccccc23)o1)c1ccc(F)nc1	2
C[C@H]1[C@@H](NC(=O)c2ccc(C(C)(C)C)cc2)CC[C@@]23CCCN2C(=O)CCC[C@@H]13	0
C=CC(=O)N1C/C=C\C(c2ccc(OC)cc2)N(Cc2ccc(F)cc2)C(=O)C1 (stereo not drawn)	-2
CN(C)S(=O)(=O)c1ccc2nc(COCc3nc4ccc(S(=O)(=O)N(C)C)cc4[nH]3)[nH]c2c1	0
Clc1ccccc1Cn1ccc2ccc(-c3ccc4ccn(Cc5ccccc5Cl)c4c3)cc21	0
COC(=O)c1cc(NC(=O)c2cc(-c3ccc(C(F)(F)F)cc3)oc2C(F)(F)F)ccc1N1CCOCC1	-1
O=C(NCCc1c[nH]c2ccccc12)OCc1cn(Cc2c(F)cccc2F)nn1	0
C[C@H]1[C@H](c2ccccc2)Oc2cccc(N3CCCC3)c2S(=O)(=O)N1Cc1cccc(F)c1	8
O=C(Nc1ccc(C(F)(F)F)cc1)OC1CC2CC1[C@H]1CCCCN1[C@H]2Cc1ccccc1 (stereo partly drawn)	-1
